Where “and” joins values, the source holds several entries; their conditions need not be identical. Equal values may be shown once. Among all 5,500 compounds or so, about 2,000 (36%) were called active. About 18% were inconclusive and are not listed. Rule as the data show it: active = normalized growth mostly below about 0.91 (no sharp cut-off); inconclusive = no clear call, values can overlap the other calls; inactive = mostly above about 0.92. The list shows a part of the results.
Assay: chemical genetic growth profiling, strain panel (AID 1159580);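 also: tested at 20 µM; growth read once vehicle control cultures reached saturation at 30 °C; 1 = growth at the plate median or of vehicle wells; lower values mean less growth of the strain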
Details: S. cerevisiae deletion strains, growth OD

Measured: normalized growth

CC(=O)OCC(=O)[C@@]1(O)CCC2C3CCC4=CC(=O)CC[C@]4(C)C3C(=O)C[C@@]21C (stereo not given in full)
inactive: locus YAL021C, strain ccr4, active compounds read low 0.988 | locus YAL026C, strain drs2, active compounds read low 1.01 | locus YAL030W, strain snc1, active compounds read low 0.985 | locus YBL061C, strain skt5, active compounds read low 0.965 | locus YBR009C, strain hhf1, active compounds read low 0.998 | locus YBR021W, strain FUR4, active compounds read low 1.01 | locus YBR023C, strain chs3, active compounds read low 0.989 | locus YBR171W, strain sec66, active compounds read low 0.969 | locus YBR229C, strain ROT2, active compounds read low 1.01 | locus YBR231C, strain swc5, active compounds read low 0.951 | locus YBR279W, strain paf1, active compounds read low 0.997 | locus YCL011C, strain gbp2, active compounds read low 1.01 | locus YCL016C, strain dcc1, active compounds read low 1.02 | locus YCL029C, strain bik1, active compounds read low 1.03 | locus YCL061C, strain MRC1, active compounds read low 0.982 | locus YCL069W, strain vba3, active compounds read low 0.98 | locus YCR088W, strain abp1, active compounds read low 0.98 | locus YDL005C, strain med2, active compounds read low 0.973 | locus YDL035C, strain GPR1, active compounds read low 1 | locus YDL040C, strain nat1, active compounds read low 0.963 | locus YDL074C, strain BRE1, active compounds read low 1.01 | locus YDL101C, strain DUN1, active compounds read low 1.01 | locus YDL134C, strain PPH21, active compounds read low 1 | locus YDL185W, strain tfp1, active compounds read low 1.03 | locus YDL192W, strain arf1, active compounds read low 1.03 | locus YDR001C, strain nth1, active compounds read low 0.974 | locus YDR069C, strain doa4, active compounds read low 0.98 | locus YDR101C, strain arx1, active compounds read low 1.02 | locus YDR137W, strain rgp1, active compounds read low 1 | locus YDR159W, strain sac3, active compounds read low 0.963 | locus YDR162C, strain NBP2, active compounds read low 1.01 | locus YDR195W, strain ref2 0.913 | locus YDR297W, strain sur2, active compounds read low 0.989 | locus YDR318W, strain mcm21, active compounds read low 1.01 | locus YDR334W, strain swr1, active compounds read low 0.968 | locus YDR335W, strain msn5, active compounds read low 0.969 | locus YDR388W, active compounds read low 1.03 | locus YDR392W, strain spt3, active compounds read low 1.04 | locus YDR502C, strain sam2, active compounds read low 1.04 | locus YEL003W, strain gim4, active compounds read low 0.968 | locus YEL037C, strain rad23, active compounds read low 0.976 | locus YEL061C, strain CIN8 (second series), active compounds read low 0.983 | locus YEL061C, strain CIN8, active compounds read low 1.01 | locus YER015W, strain faa2, active compounds read low 0.992 | locus YER016W, strain bim1, active compounds read low 0.988 | locus YER110C, active compounds read low 1.04 | locus YER111C, strain swi4, active compounds read low 0.971 | locus YER155C, strain BEM2 (second series), active compounds read low 0.97 | locus YER155C, strain BEM2, active compounds read low 1 | locus YER167W, strain BCK2, active compounds read low 1.01 | locus YFR010W, strain ubp6, active compounds read low 0.977 | locus YGL078C, strain dbp3, active compounds read low 1.03 | locus YGL086W, strain mad1, active compounds read low 0.994 | locus YGL167C, strain pmr1, active compounds read low 0.952 | locus YGL173C, strain kem1, active compounds read low 0.955 | locus YGL227W, strain vid30, active compounds read low 0.983 | locus YGL240W, strain doc1, active compounds read low 0.962 | locus YGL248W, strain PDE1, active compounds read low 1.02 | locus YGL253W, strain hxk2, active compounds read low 0.981 | locus YGR135W, strain pre9, active compounds read low 1.03 | locus YGR252W, strain gcn5, active compounds read low 1.05 | locus YHR013C, strain ard1, active compounds read low 0.991 | locus YHR027C, strain rpn1, active compounds read low 1 | locus YHR030C, strain SLT2, active compounds read low 1 and 0.999 | locus YHR079C, strain IRE1 (second series), active compounds read low 1.03 | locus YHR079C, strain IRE1, active compounds read low 0.996 | locus YHR094C, strain hxt1, active compounds read low 1.02 | locus YHR129C, strain ARP1, active compounds read low 1 | locus YHR142W, strain chs7, active compounds read low 0.978 | locus YHR200W, strain rpn10, active compounds read low 1.03 | locus YIL066C, strain RNR3, active compounds read low 1.01 | locus YIL073C, strain SPO22, active compounds read low 1.06 | locus YIL125W, strain kgd1, active compounds read low 1.02 | locus YIR030C, strain dcg1, active compounds read low 1.03 | locus YJL092W, strain hpr5, active compounds read low 0.968 | locus YJL095W, strain BCK1 (second series), active compounds read low 0.992 | locus YJL095W, strain BCK1, active compounds read low 1.02 | locus YJL115W, strain asf1, active compounds read low 0.985 | locus YJL129C, strain trk1, active compounds read low 0.922 | locus YJL134W, strain LCB3, active compounds read low 1.01 | locus YJL154C, strain vps35, active compounds read low 0.963 | locus YJL164C, strain tpk1, active compounds read low 1 | locus YJL166W, strain qcr8, active compounds read low 0.966 | locus YJL168C, strain set2, active compounds read low 1.03 | locus YJL187C, strain SWE1 (second series), active compounds read low 1.01 | locus YJR043C, strain POL32, active compounds read low 0.993 | locus YJR066W, strain TOR1, active compounds read low 0.973 | locus YJR075W, strain HOC1, active compounds read low 1.01 | locus YKL009W, strain mrt4, active compounds read low 1.02 | locus YKL068W, active compounds read low 1.02 | locus YKL085W, strain MDH1 (second series), active compounds read low 1.02 | locus YKL085W, strain MDH1, active compounds read low 1.02 | locus YKL160W, strain elf1, active compounds read low 0.961 | locus YKR001C, strain vps1, active compounds read low 1.04 | locus YKR026C, strain gcn3, active compounds read low 0.974 | locus YKR091W, strain srl3, active compounds read low 0.974 | locus YLL001W, strain dnm1, active compounds read low 0.93 | locus YLL026W, active compounds read low 0.994 | locus YLL041C, strain sdh2, active compounds read low 0.98 | locus YLR027C, strain aat2, active compounds read low 0.961 | locus YLR039C, strain RIC1, active compounds read low 1 | locus YLR058C, strain SHM2, active compounds read low 1.01 | locus YLR102C, strain apc9, active compounds read low 1.03 | locus YLR113W, strain HOG1, active compounds read low 0.986 | locus YLR221C, strain rsa3, active compounds read low 1.01 | locus YLR258W, strain gsy2, active compounds read low 0.995 | locus YLR262C, strain YPT6 (second series), active compounds read low 0.951 | locus YLR262C, strain YPT6, active compounds read low 1.05 | locus YLR268W, strain sec22, active compounds read low 1.04 | locus YLR320W, strain mms22, active compounds read low 0.993 | locus YLR330W, strain CHS5, active compounds read low 1.01 | locus YLR342W, strain FKS1 (second series), active compounds read low 0.987 | locus YLR342W, strain FKS1, active compounds read low 0.963 | locus YLR357W, strain rsc2, active compounds read low 0.974 | locus YLR370C, strain arc18, active compounds read low 0.973 | locus YLR371W, strain rom2, active compounds read low 1.02 | locus YLR384C, strain iki3, active compounds read low 0.974 | locus YLR418C, strain cdc73, active compounds read low 1.08 | locus YML016C, strain PPZ1, active compounds read low 1.01 | locus YML032C, strain rad52, active compounds read low 1.04 | locus YML120C, strain ndi1, active compounds read low 0.967 | locus YML124C, strain tub3, active compounds read low 1.03 | locus YMR058W, strain fet3, active compounds read low 0.971 | locus YMR078C, strain ctf18, active compounds read low 1.04 | locus YMR125W, strain sto1, active compounds read low 0.988 | locus YMR129W, active compounds read low 0.991 | locus YMR205C, strain PFK2, active compounds read low 0.983 | locus YMR223W, strain ubp8, active compounds read low 1.04 | locus YMR231W, strain pep5, active compounds read low 0.972 | locus YMR263W, strain SAP30, active compounds read low 1.01 | locus YMR307W, strain GAS1, active compounds read low 0.923 | locus YNL067W, strain RPL9B, active compounds read low 1.01 | locus YNL071W, strain lat1, active compounds read low 1.01 | locus YNL153C, strain GIM3, active compounds read low 1.01 | locus YNL183C, strain NPR1, active compounds read low 0.953 | locus YNL209W, strain ssb2, active compounds read low 0.998 | locus YNL233W, strain BNI4, active compounds read low 1.01 | locus YNL248C, strain rpa49, active compounds read low 1 | locus YNL250W, strain rad50, active compounds read low 1.05 | locus YNL271C, strain bni1, active compounds read low 1.04 | locus YNL298W, strain CLA4, active compounds read low 1.02 | locus YNL307C, strain MCK1, active compounds read low 1.02 | locus YNL322C, strain KRE1 (second series), active compounds read low 0.969 | locus YNL322C, strain KRE1, active compounds read low 1.01 | locus YNR049C, strain mso1, active compounds read low 0.977 | locus YNR052C, strain pop2, active compounds read low 1.02 | locus YOL012C, strain htz1 1.93 | locus YOL147C, strain pex11, active compounds read low 1.04 | locus YOR001W, strain rrp6, active compounds read low 0.951 | locus YOR061W, strain CKA2, active compounds read low 1.01 | locus YOR069W, strain VPS5, active compounds read low 1.01 | locus YOR070C, strain gyp1, active compounds read low 0.993 | locus YOR080W, strain dia2, active compounds read low 0.956 | locus YOR083W, strain WHI5, active compounds read low 0.959 | locus YOR106W, strain vam3, active compounds read low 0.966 | locus YOR136W, strain idh2, active compounds read low 1.03 | locus YOR144C, strain elg1, active compounds read low 1.02 | locus YOR184W, strain ser1, active compounds read low 1.05 | locus YOR231W, strain MKK1, active compounds read low 0.995 | locus YOR265W, strain rbl2, active compounds read low 0.991 | locus YOR270C, strain vph1, active compounds read low 0.978 | locus YOR290C, strain snf2, active compounds read low 1.01 | locus YOR316C, strain cot1, active compounds read low 1.03 | locus YPL051W, strain arl3, active compounds read low 0.989 | locus YPL055C, strain LGE1, active compounds read low 1 | locus YPL078C, strain atp4, active compounds read low 0.933 | locus YPL106C, strain sse1, active compounds read low 1.02 | locus YPL240C, strain hsp82, active compounds read low 0.984 | locus YPL241C, strain CIN2, active compounds read low 1 | locus YPL256C, strain CLN2, active compounds read low 0.962 | locus YPR119W, strain clb2, active compounds read low 1.03 | locus YPR141C, strain kar3, active compounds read low 1.04 | locus YPR163C, strain tif3, active compounds read low 1.05 | locus YPR167C, strain met16, active compounds read low 1.03 | strain wtn01, active compounds read low 1.04
